Test results published in the supplement of paper PMC10849652.
About 8,800 targets were measured; listed, in parts, are those with a hit and a random draw of the rest. About 0.5% of all pairs of compound and target were hits.

Compound: CCCS(=O)(=O)Nc1ccc(F)c(C(=O)c2c[nH]c3ncc(Cl)cc23)c1F
Assay: log2 fold change, soluble protein after heating vs DMSO (PISA); higher = thermal stabilisation; K562 lysate, 10 uM; active = over 0.2 and 3.5 SD of the protein, either way, in both replicates (recomputed)
How it was run: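 Dounce homogenisation of K562 pellets in PBS pH 7.4 with 1 mM MgCl2 produced a crude extract, used at 1 mg/mL protein. Exposure to 10 μM compound lasted 30 min, and aliquots were then heated for 3 min across 48°C-58°C, pooled and brought to 0.5% NP-40 at 4°C. The supernatant after 21,000xg for 90 min was quantified by TMTpro 16plex LC-MS/MS with channel sums equalised. Duplicate values are given as log-two fold change in thermal stability relative to solvent controls.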

Chain of UniProt Q9NR22 (Q9NR22 whole entry, looked up): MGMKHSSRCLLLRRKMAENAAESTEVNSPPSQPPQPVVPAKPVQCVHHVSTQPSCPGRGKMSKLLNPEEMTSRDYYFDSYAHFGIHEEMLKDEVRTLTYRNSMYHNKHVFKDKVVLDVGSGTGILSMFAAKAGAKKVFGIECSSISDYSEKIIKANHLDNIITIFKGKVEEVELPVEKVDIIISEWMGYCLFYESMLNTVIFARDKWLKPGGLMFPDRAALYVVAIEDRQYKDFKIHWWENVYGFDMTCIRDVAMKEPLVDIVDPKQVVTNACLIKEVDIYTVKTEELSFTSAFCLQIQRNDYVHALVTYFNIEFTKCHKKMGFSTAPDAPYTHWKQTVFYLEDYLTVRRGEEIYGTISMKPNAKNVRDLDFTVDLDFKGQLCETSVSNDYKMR
Chain of UniProt O94913 (O94913 whole entry, looked up): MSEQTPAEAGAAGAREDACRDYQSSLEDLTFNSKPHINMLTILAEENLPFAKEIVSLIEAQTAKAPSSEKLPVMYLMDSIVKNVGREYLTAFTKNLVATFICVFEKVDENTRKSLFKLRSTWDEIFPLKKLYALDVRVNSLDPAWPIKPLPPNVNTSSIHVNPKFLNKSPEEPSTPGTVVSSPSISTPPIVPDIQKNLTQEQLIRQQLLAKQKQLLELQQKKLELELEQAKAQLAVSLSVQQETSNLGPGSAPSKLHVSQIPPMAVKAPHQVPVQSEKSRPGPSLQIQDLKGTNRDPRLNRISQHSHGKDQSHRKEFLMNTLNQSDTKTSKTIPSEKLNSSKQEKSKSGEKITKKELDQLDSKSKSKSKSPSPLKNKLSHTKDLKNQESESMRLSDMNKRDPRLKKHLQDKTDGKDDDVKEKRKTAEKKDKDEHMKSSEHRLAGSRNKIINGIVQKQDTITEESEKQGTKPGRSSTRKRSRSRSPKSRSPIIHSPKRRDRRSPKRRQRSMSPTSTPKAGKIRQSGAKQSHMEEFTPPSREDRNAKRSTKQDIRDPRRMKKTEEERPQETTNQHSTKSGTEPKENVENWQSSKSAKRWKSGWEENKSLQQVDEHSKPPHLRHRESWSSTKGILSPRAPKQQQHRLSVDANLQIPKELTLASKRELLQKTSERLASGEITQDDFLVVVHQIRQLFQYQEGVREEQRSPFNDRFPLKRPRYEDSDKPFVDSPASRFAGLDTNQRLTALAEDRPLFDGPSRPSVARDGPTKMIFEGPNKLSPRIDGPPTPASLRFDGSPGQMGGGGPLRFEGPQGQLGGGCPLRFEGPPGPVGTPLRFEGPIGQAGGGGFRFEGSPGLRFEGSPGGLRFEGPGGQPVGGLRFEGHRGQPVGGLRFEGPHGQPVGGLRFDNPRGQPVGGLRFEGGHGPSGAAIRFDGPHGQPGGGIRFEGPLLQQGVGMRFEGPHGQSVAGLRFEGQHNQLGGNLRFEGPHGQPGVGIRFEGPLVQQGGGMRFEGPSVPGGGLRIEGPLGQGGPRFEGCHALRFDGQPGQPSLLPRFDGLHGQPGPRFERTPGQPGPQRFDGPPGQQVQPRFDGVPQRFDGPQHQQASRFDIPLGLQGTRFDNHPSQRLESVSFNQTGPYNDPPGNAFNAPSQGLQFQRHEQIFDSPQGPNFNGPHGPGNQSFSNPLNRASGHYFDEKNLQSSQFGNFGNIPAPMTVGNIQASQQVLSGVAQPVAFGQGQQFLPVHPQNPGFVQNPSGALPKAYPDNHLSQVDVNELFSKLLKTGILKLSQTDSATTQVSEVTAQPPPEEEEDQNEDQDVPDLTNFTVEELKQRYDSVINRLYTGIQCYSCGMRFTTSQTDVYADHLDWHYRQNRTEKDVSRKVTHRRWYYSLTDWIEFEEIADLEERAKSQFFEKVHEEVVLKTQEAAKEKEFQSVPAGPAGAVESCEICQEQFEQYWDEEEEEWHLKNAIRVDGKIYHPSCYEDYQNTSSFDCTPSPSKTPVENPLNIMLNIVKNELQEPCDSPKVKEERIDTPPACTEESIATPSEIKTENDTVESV
Chain of UniProt Q15269 (Q15269 whole entry, looked up): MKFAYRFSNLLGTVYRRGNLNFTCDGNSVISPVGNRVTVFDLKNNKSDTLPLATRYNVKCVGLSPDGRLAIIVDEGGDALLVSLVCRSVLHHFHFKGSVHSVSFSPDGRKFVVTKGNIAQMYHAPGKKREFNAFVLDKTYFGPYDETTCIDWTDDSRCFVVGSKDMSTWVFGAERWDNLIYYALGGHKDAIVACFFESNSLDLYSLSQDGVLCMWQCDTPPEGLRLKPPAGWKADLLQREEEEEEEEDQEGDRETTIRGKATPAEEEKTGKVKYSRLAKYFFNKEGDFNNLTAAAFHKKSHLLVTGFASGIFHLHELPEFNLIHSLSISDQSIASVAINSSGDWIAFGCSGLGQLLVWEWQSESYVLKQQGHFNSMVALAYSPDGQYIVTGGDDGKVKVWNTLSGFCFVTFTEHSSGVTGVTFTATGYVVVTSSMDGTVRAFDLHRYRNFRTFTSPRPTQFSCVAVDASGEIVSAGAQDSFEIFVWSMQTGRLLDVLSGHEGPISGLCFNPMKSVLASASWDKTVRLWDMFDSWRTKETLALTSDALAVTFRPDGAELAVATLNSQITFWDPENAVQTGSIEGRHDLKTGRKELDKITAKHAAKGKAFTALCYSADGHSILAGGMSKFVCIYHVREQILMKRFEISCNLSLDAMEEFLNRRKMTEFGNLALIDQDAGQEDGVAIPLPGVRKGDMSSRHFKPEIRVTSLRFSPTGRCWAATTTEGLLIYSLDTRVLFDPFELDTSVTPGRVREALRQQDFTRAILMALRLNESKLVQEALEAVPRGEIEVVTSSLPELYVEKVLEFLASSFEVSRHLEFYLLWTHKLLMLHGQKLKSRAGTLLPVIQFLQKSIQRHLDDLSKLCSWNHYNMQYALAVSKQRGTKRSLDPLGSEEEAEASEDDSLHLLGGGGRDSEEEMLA
Chain of UniProt P53609 (P53609 whole entry, looked up): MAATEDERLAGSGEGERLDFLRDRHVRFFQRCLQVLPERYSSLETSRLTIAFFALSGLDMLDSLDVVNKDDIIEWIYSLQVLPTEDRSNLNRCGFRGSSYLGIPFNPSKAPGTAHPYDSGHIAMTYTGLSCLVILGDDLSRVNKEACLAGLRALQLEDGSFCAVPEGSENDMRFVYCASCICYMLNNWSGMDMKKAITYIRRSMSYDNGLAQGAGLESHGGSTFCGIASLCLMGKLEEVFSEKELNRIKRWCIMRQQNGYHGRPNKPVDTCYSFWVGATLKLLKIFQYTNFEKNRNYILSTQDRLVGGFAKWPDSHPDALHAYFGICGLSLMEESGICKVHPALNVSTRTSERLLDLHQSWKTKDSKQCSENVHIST
Chain of UniProt Q13362 (Q13362 whole entry, looked up): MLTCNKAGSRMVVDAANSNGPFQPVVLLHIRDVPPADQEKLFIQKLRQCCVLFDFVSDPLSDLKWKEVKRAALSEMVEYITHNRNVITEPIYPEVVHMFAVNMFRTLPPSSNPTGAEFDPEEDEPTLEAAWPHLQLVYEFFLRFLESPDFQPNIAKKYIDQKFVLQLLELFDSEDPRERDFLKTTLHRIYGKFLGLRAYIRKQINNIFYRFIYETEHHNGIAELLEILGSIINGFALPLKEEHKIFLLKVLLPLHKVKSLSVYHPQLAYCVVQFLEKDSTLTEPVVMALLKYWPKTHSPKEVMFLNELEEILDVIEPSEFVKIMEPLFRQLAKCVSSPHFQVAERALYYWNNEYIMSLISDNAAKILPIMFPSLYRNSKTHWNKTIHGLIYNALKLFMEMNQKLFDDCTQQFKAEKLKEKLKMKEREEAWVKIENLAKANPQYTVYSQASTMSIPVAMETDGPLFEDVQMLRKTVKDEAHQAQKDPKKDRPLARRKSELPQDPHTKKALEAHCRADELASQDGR
Chain of UniProt P0CAP2 (P0CAP2 whole entry, looked up): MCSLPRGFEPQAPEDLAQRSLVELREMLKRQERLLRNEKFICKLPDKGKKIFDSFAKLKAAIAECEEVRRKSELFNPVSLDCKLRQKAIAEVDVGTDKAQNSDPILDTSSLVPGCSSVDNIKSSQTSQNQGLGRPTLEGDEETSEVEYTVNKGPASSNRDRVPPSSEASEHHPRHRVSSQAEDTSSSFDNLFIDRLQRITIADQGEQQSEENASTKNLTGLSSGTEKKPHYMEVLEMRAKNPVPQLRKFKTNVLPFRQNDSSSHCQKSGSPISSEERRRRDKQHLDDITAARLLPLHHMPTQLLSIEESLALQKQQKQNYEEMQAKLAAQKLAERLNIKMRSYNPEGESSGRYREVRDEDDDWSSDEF
Chain of UniProt P28065 (P28065 whole entry, looked up): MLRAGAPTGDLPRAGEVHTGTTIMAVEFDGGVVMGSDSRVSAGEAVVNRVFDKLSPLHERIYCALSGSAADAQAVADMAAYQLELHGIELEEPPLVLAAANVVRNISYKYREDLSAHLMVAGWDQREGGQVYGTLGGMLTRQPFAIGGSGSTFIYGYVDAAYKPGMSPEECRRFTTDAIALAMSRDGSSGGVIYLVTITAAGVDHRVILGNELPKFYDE
Chain of UniProt P14314 (P14314 whole entry, looked up): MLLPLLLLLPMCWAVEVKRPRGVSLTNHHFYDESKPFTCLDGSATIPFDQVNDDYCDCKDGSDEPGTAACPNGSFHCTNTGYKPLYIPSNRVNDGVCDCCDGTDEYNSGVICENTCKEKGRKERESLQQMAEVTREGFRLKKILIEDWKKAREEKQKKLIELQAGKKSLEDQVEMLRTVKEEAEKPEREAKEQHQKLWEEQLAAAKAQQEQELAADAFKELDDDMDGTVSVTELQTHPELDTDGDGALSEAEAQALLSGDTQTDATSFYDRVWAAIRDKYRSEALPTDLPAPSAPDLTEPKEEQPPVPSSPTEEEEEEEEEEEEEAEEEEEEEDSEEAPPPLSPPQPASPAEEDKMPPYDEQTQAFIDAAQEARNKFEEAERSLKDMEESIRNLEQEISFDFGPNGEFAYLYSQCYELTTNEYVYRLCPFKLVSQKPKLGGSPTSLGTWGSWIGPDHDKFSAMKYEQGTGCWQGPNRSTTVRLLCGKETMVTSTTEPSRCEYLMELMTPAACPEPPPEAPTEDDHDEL

log2 fold change, inactive:
PPP2R5C isoform 5 (UniProt Q13362) -0.013
PLXNB2 (UniProt O15031) -0.007
PRKCSH isoform 2 (UniProt P14314) -0.053
PCBP2 (UniProt H3BRU6) -0.031
PRMT8 (UniProt Q9NR22) 0.021
PDF (UniProt Q9HBH1) 0.03
PIP4K2B (UniProt P78356) 0.012
PUF60 (UniProt Q9UHX1) 0.015
PI4KA (UniProt P42356) 0.014
PRKAR2B (UniProt P31323) 0
PRKAB2 (UniProt O43741) 0.104
PTPN23 (UniProt Q9H3S7) 0
PSMB9 (UniProt P28065) 0.037
POLR2M (UniProt P0CAP2) 0.02
POGK (UniProt Q9P215) 0.114
POLD1 (UniProt P28340) 0.053
PDCD6IP (UniProt Q8WUM4) 0.015
PRKCB isoform 2 (UniProt P05771) -0.024
POLR2F (UniProt P61218) -0.018
PGPEP1 (UniProt Q9NXJ5) 0.022
PHKG2 (UniProt P15735) -0.055
PIK3R2 (UniProt O00459) 0
PGGT1B (UniProt P53609) 0.004
PCF11 (UniProt O94913) 0.012
PIP4P2 (UniProt Q8N4L2) 0.031
PRKACB isoform 2 (UniProt P22694) -0.016
PRKCD (UniProt Q05655) -0.118
PRKAR2A (UniProt P13861) 0.033
PSTPIP2 (UniProt Q9H939) 0.018
PUS1 (UniProt Q9Y606) 0.002
PWP1 (UniProt Q13610) 0.019
PWP2 (UniProt Q15269) 0.045
PHKA1 (UniProt P46020) 0.009
PICALM (UniProt Q13492) -0.004
PES1 (UniProt O00541) 0.023
PLEKHO2 (UniProt Q8TD55) 0.247
PPOX (UniProt P50336) 0.02
PRIM2 (UniProt P49643) 0.04
PHGDH (UniProt O43175) -0.001
